Screening data: PubChem BioAssay, several laboratories
Only some compounds are listed: those with a hit (about 1.4% of all), similar ones and a draw of the others.
MCL1 BIM primary: disrupts human MCL1 binding to BIM-BH3 peptide; Q07820; GST-MCL1 / FITC-Bim-BH3 fluorescence polarization; actives 0.68% (n = 320,000); inhibition, % at 10.9 µM; AID 2057;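 active = inhibition above the mean inhibition of all tested compounds plus 3 SD, set per campaign, cut at about 40% in these data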;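 note: higher means more loss of mP so more displacement of Bim peptide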
eLon inh: inhibits E. coli Lon protease. inhibition, % at 7.94 µM. P0A9M0. purified E. coli Lon protease, fluorescence polarization. actives 0.42% (n = 360,000); in the data active = inhibition above about 13%, passing the limit was not always enough
MEX-5 binding: C. elegans MEX-5 TCR-2 RNA binding activity; activity score (negative = inhibition of binding), % at 10 µM; MEX-5/FITC-TCR2 RNA binding, fluorescence polarization; stronger effect = lower value; actives 0.38% (n = 300,000); AID 1832; Q9XUB2;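 active = inhibition past about -25% in most replicates, and total fluorescence under double the plate's negative control median, limit read from the data; inconclusive = replicates evenly split on the limit, or fluorescence at least double controls; inactive = too little inhibition in most replicates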
GLD-1 TGE inh: GLD-1-TGE RNA interaction inhibition (C. elegans); purified GLD-1 + fluorescein TGE RNA, fluorescence polarization; inhibition, % at 5.96 µM; actives 0.44% (n = 320,000);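 active = percent inhibition above a per-plate cutoff, the plate mean of test compounds plus 3 SD, cut at about 30% in these data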
EBV gp42 block: inhibitors of Epstein-Barr virus glycoprotein 42. Q1HVG2. actives 0.42% (n = 220,000). inhibition, % (tested at 21.74 µM). AID 1085. Fluorescence polarization binding assay, mP read-out; in the data active = inhibition above about 50%
Target sequence (Q1HVG2 whole entry, looked up): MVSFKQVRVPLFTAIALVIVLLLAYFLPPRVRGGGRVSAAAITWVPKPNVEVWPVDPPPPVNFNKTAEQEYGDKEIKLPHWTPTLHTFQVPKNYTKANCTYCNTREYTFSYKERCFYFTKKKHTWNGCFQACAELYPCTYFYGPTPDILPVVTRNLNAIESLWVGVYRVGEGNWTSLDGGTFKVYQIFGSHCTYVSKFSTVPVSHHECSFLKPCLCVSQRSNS
Bcl-xL primary: Bcl-xL (human) inhibition; actives 0.7% (n = 320,000); inhibition, % at 10.9 µM; GST-Bcl-xL / FITC-Bim BH3 peptide fluorescence polarization;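 active = inhibition above the mean of all tested compounds plus 3 SD, cutoff set per campaign, cut at about 30% in these data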;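 note: inhibitors lower millipolarization by displacing the labeled peptide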
Target sequence (Q07817 whole entry, looked up): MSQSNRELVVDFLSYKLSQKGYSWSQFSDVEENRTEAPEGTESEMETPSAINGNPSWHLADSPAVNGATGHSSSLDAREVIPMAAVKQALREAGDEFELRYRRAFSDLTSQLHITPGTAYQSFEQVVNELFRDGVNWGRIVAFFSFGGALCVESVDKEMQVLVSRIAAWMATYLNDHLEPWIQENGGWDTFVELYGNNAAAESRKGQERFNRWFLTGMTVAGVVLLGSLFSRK
Of the large screens only hits and unclear results are named; the others gave an inactive call.

NS(=O)(=O)c1ccc(NS(=O)(=O)c2ccc(NC(=O)c3ccc(-c4ccccc4)cc3)cc2)cc1	none
COC(=O)C1(C)COP(=O)(Nc2ccc(OC)cc2)OC1 (centres undefined)	none (no result: MCL1 BIM primary, MEX-5 binding, GLD-1 TGE inh, EBV gp42 block, Bcl-xL primary)
CN(C=[N+](C)C)c1cccc2c1C(=O)c1ccccc1C2=O	MEX-5 binding -28, Bcl-xL primary 35
Cc1ccc(C(=O)NC(=O)CSc2ncccc2C(=O)O)cc1	none
NC(=O)CC(NC(=O)c1ccc(Br)cc1)c1ccc(N2CCCCCCC2)c([N+](=O)[O-])c1 (centres undefined)	none (no result: EBV gp42 block)
COc1cc(C(=O)NNC(=S)NCc2ccco2)cc(OC)c1OC	none
O=C(Oc1ccccc1)c1cc(O)c(O)c(O)c1	none (no result: MCL1 BIM primary, MEX-5 binding, GLD-1 TGE inh, EBV gp42 block, Bcl-xL primary)
Cc1noc(/C=C/c2ccc(-c3ccccc3Cl)o2)c1[N+](=O)[O-]	EBV gp42 block 129.8
CC(C)(C)c1nn(-c2ccccc2)c2[nH]c(=O)c(CNCc3ccco3)cc12	MEX-5 binding -26.5
COc1ccccc1N1C(=O)C2C(C(=O)c3ccccc3)=NN(c3ccccc3)C2C1=O (centres undefined)	EBV gp42 block 72
N#C/C(=C\c1cccnc1)C(=O)Nc1ccccc1[N+](=O)[O-]	Bcl-xL primary 34.1 (no result: EBV gp42 block)
Cc1ccc(N2C(=O)C3C(C(=O)c4ccccc4)=NN(c4ccccc4)C3C2=O)cc1 (centres undefined)	MEX-5 binding inconclusive, EBV gp42 block 53
O=C(NCCN1CCOCC1)C1CC(=O)N(c2ccc(Cl)cc2)C1 (centres undefined)	none (no result: EBV gp42 block)
O=C(CSc1nc(-c2ccccc2Cl)ns1)NCc1ccc2c(c1)OCO2	Bcl-xL primary 63.0
O=C(NNC(=O)c1ccc2ccccc2c1O)c1ccccc1Cl	MEX-5 binding -55.6
COc1ccc2c(c1)OCC1=C2CCC2(C)C(=O)CC=C12 (centres undefined)	GLD-1 TGE inh 39, Bcl-xL primary 40 (no result: eLon inh)
NC(=S)n1[nH]c(-c2ccc([N+](=O)[O-])cc2)c(N=Nc2ccc(Cl)cc2)c1=O	EBV gp42 block 92 (no result: MCL1 BIM primary, MEX-5 binding, GLD-1 TGE inh, Bcl-xL primary)
CNC(=O)c1cc(C(=O)c2ccc(C(F)(F)F)cc2)c[nH]1	none (no result: EBV gp42 block)
Cc1ccc2[nH]c(=O)c(C(c3nnnn3CC3CCCO3)N3CCc4ccccc4C3)cc2c1 (centres undefined)	none
CC(C)OC(=O)C[N+](C)(C)CCN1C(=O)C2C(c3ccccc3)C=CC(c3ccccc3)C2C1=O (centres undefined)	GLD-1 TGE inh 55.4
CCC(C)C(=O)Nc1nnc(SCC(=O)N2C(C)CCCC2C)s1 (centres undefined)	none (no result: EBV gp42 block)
O=c1c2ccccc2c(C=Nc2cccc(O)c2)c(O)n1-c1ccc2c(c1)OCO2	EBV gp42 block 51
O=C(NC1CC1)C1=C[C@@H](c2c[nH]c3ccccc23)C[C@@H](OCc2ccc(CO)cc2)O1	Bcl-xL primary 39
COc1cccc(N=Nc2c(=O)[nH]n3c(=O)cc(C)[nH]c23)c1	MEX-5 binding -32.4
O=C(O)c1cc(Cl)c2c(c1)[C@@H]1C=CC[C@@H]1[C@H](c1ccc(S(=O)(=O)N3CCOCC3)cc1)N2	MCL1 BIM primary 48, MEX-5 binding -26, Bcl-xL primary 40
O=C(NCc1ccccc1)C(c1cccnc1)N(C(=O)c1csnn1)c1ccccc1 (centres undefined)	none (no result: EBV gp42 block)
CC1CC(C)CN(CCCNC(=O)C2CCCN(c3ncnc4c3nc3n4CCCCC3)C2)C1 (centres undefined)	GLD-1 TGE inh 41 (no result: EBV gp42 block)
C[C@@H]1CN([C@H](C)CO)S(=O)(=O)c2ccc(C3=CCCCC3)cc2O[C@H]1CN(C)C(=O)Cc1cccnc1	none (no result: MCL1 BIM primary, MEX-5 binding, GLD-1 TGE inh, EBV gp42 block, Bcl-xL primary)
CC(=O)N1CCc2c(sc(NC(=O)CCS(=O)(=O)c3ccccc3)c2C(N)=O)C1	none (no result: EBV gp42 block)
CN(C)c1ccc(/C=N/N(CCC(=O)NC(C)(C)C)C2=NS(=O)(=O)c3ccccc32)cc1	MEX-5 binding -53.0 (no result: EBV gp42 block)
CCCCn1c(O)c(/C=C2\C=Nc3ccccc32)c(=O)[nH]c1=O	MEX-5 binding -31 (no result: EBV gp42 block)
Cc1ccc2nc(C3CCCCC3)c(Cc3cccc(Cl)c3)n2c1	none (no result: MCL1 BIM primary, MEX-5 binding, GLD-1 TGE inh, EBV gp42 block, Bcl-xL primary)
CN(C)c1ccc2c3c(cccc13)C(=O)N(c1ccccc1)C2=O	MCL1 BIM primary 77.0, GLD-1 TGE inh 68.7, EBV gp42 block 102.0, Bcl-xL primary 80.7 (no result: eLon inh)
Cc1ccc(C2=NN(CCC(=O)NCc3ccc4c(c3)OCO4)C(=O)CC2)cc1	none
O=c1c2ccccc2oc2ccc(NCCCn3ccnc3)cc12	MEX-5 binding -27.2 (no result: EBV gp42 block)
Cc1sc(NC(=O)c2ccco2)c(CN2CCCCC2)c1C	Bcl-xL primary 38
CCn1cc(C(=O)NCC(C)C)c(=O)c2cc(F)c(N3CCN(C)CC3)cc21	none
Cc1ccc(Nc2cnn(C34CC5CC(CC(CC(=O)O)(C5)C3)C4)c(=O)c2Cl)c(Cl)c1	none
Cc1sc(NC(=O)c2ccco2)c(CN2CCN(c3ccccc3)CC2)c1C	none
COc1ccc(NS(=O)(=O)c2ccc(Br)cc2)cn1	none (no result: EBV gp42 block)
NS(=O)(=O)c1ccc(NC(=O)C2Cc3ccccc3CN2C(=O)c2ccco2)cc1 (centres undefined)	Bcl-xL primary 37.8 (no result: EBV gp42 block)
CCc1[nH]c(=O)[nH]c1C(C)S(=O)(=O)c1ccc(C)cc1 (centres undefined)	none
O=C(O)c1ccc(-n2c(/C=C/c3ccccc3)nc3ccccc3c2=O)cc1	Bcl-xL primary 30.3 (no result: EBV gp42 block)
COc1ccc2nc3ccccc3nc2c1	Bcl-xL primary 35
O=C(N=Nc1c(O)[nH]c2ccc(F)cc12)c1ccc(NS(=O)(=O)c2cccs2)cc1	none (no result: MEX-5 binding, EBV gp42 block)
CCOc1ccc(CCN2CN(C3CCCCC3)CNC2=S)cc1OCC	none
c1ccc(Nc2ccc3c4c(cccc24)CC3)cc1	none
Cc1ccc(NC(=O)CCNS(=O)(=O)c2cccc3nsnc23)cc1F	none (no result: EBV gp42 block)
CC1=Nc2ccc(C)cc2/C1=C/c1c(N)n2nc(CC(=O)N3CCOCC3)sc2nc1=O	MEX-5 binding -51.8 (no result: EBV gp42 block)
Oc1[nH]c2ccccc2c1N=Nc1ccccc1	MEX-5 binding -42, GLD-1 TGE inh 70, EBV gp42 block 101, Bcl-xL primary 41
COc1cc(C(=O)O[C@H]2C/C(C)=C/CC[C@@]3(C)O[C@@H]3[C@H](O)[C@@H]2C(C)C)cc(OC)c1OC	none (no result: EBV gp42 block)
CC1OC23CCCCC2C(C#N)(C(=N)O3)C1(C#N)C#N (centres undefined)	none
Cc1ccc(Nc2ccc([N+](=O)[O-])ccc2=O)cc1	MEX-5 binding -28 (no result: EBV gp42 block)
O=C(Nc1ccccc1F)C(=Cc1sc(N2CCOCC2)nc1-c1ccccc1)C(=O)Nc1ccccc1F	MEX-5 binding -43, EBV gp42 block 62
Cc1ccc2c(c1)C(=O)CCN2	none
Cc1cc(C)c2c(N)c(C(=O)c3ccc(Cl)cc3)sc2n1	none
CCN1CCN(Cc2c(O)ccc3c2O/C(=C\c2ccc(C)cc2)C3=O)CC1	MEX-5 binding -28.9, Bcl-xL primary 40.2
Cc1cc([N+](=O)[O-])nn1CC(=O)NNC(=S)Nc1ccc([N+](=O)[O-])cc1	MEX-5 binding -37
O=C(NCc1cccc(F)c1)c1cccc2c1C(=O)c1ccc(N3CCOCC3)cc1S2(=O)=O	none (no result: MCL1 BIM primary, MEX-5 binding, EBV gp42 block, Bcl-xL primary)
